# Laboratory results reported in PubChem BioAssay (NCATS).
# Results filed as inconclusive are left out. A call without a number means that no potency is given here. Calls of active or inactive are those of the source. Unless noted, calls follow the shape of the dose curve; as a rule, active = well fitted curve in the direction sought with a large enough effect; inconclusive = small, poorly fitted or top-dose-only effect, or another doubt; inactive = no such curve, though single readings can be large; an effect the other way counts as inactive or inconclusive.
# Experiments:
# [1] = target: Cytochrome P450 3A4 (Homo sapiens) (UniProt P08684); assay: qHTS Assay for Activators of Cytochrome P450 3A4 (AID 885); also: nearly all actives have a fitted effect of over 65% in size
# Summary of the method: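 20nM CYP3A4 + 25uM Luciferin-PPXE (=KM), 200mM KPO4; cpd 10 min RT; NADPH regen, 60 min RT; stop w/ detection buffer, 20 min; luminescence. Normalized to 57 uM ketoconazole.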
# [2] = Confirmation and Secondary Assay for Modulators of Hemoglobin Beta Chain Splicing at IVS2 654 locus (AID 910);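 also: HeLa cells stably carrying EGFP split by mutant beta-globin IVS2-654 intron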
# Summary of the method: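 HeLa cells stably expressing EGFP interrupted by β-globin IVS2-654 intron, seeded overnight in Opti-MEM/2% FCS, then treated 2 days at 37 °C. Restored splicing read as total peak GFP intensity per well by laser scanning cytometry (488 nm excitation, 500–520 nm emission); 500 nM antisense PNA as control.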
# [3] = Confirmation and Secondary Assay for Modulators of Hemoglobin Beta Chain Splicing at IVS2 705 locus (AID 930);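 also: HeLa cells stably expressing the EGFP-705 splicing reporter; GFP fluorescence per well restored by corrected splicing of the IVS2-705 intron in EGFP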
# Summary of the method: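 Stable HeLa line with EGFP disrupted by mutant beta-globin intron 2 (705). Overnight attachment, then 2 days of compound at 37C, 5% CO2. Signal: peak GFP intensity summed over objects 5-250 µm.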
# [4] = target: ATP-dependent 6-phosphofructokinase (Trypanosoma brucei brucei) (UniProt O15648); assay: qHTS Assay to Find Inhibitors of T. brucei phosphofructokinase: hit validation (AID 492961);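 also: luminescence reports ADP formed as PFK phosphorylates fructose-6-phosphate with ATP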
# Summary of the method: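 Compounds titrated; %activity normalized to 0x and 1x enzyme controls, curve-fitted. Readout: ADP-Glo luminescence after 45 min room-temperature reaction of 1.25 nM PFK, 0.1 mM ATP, 0.5 mM F6P, pH 8.0.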
# [5] = target: Luciferin 4-monooxygenase (Photinus pyralis) (UniProt P08659); assay: Biochemical firefly luciferase enzyme assay for NPC (AID 624030);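 also: purified P. pyralis luciferase at 10 nM with luciferin and ATP substrate; nearly all actives have a fitted effect of over 70% in size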
# Summary of the method: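 Purified P. pyralis luciferase at 10 nM in 50 mM Tris Acetate (final), luminescence read within 5 minutes of enzyme addition to compounds. Activity normalised to PTC124 versus DMSO; concentration-response curves classed by r2, magnitude and activity.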
# [6] = S16 Schwann cell PMP22 intronic element firefly luciferase assay (AID 624032); also: potency is read from the fitted curve at half-maximal effect; nearly all actives have a fitted effect of over 30% in size
# Summary of the method: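 Rat S16 Schwann cells stably carrying firefly luciferase driven by a PMP22 intronic element, in 10% FBS, treated 24 h at 37 C. ONE-Glo luminescence normalized to PTC124 control and DMSO (0%); curves classed by r2, magnitude and activity.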
# [7] = qHTS to identify inhibitors of the type 1 interferon - major histocompatibility complex class I in skeletal muscle: primary screen against the NCATS Mechanism Interrogation Plate v5.0 (MIPE) Libary (AID 1347411); also: potency is read from the fitted curve at half-maximal effect; nearly all actives have a fitted effect of over 65% in size
# Summary of the method: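 Cells were genome-edited human myoblasts carrying a HiBit tag on endogenous HLA-B. They were treated with IFN-beta (4.0 ng/ml) and titrated compounds (top 46 uM) for 24 hrs before lytic HiBiT detection.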
# [8] = Primary qHTS for inhibitors of nuclear receptor binding SET domain protein 2 (NSD2) in an isogenic RCH-ACV NSD2 p.E1099K mutant (9B) (AID 1645876); also: potency is read from the fitted curve at half-maximal effect; nearly all actives have a fitted effect of over 70% in size
# [9] = Primary qHTS for inhibitors of nuclear receptor binding SET domain protein 2 (NSD2) in an RCH-ACV wild type WT cells (2C) (AID 1645877); also: potency is read from the fitted curve at half-maximal effect; nearly all actives have a fitted effect of over 70% in size
# [10] = target: Glutathione peroxidase 1 (Homo sapiens) (UniProt P07203); assay: Primary qHTS Assay for Inhibitors of Recombinant Selenoprotein Glutathione Peroxidase 1 (GPX1) (AID 1845191); also: nearly all actives have a fitted effect of over 65% in size
# Summary of the method: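 GR-coupled assay: compounds preincubated 30 min at room temperature with GPX1, then reaction started with CHP; final 10 nM GPX1, 1 mM GSH, 0.5 mM CHP, 0.5 mM NADPH, 100 nM GR, 0.01% BSA, pH 7.5 Tris buffer. NADPH fluorescence (340/450 nm) read at 0 and 15 min.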
# [11] = target: Phospholipid hydroperoxide glutathione peroxidase GPX4 (Homo sapiens) (UniProt P36969); assay: Primary qHTS Assay for Inhibitors of Recombinant Selenoprotein Glutathione Peroxidase 4 (GPX4) (AID 1845192); settings: outcome: dose series up to 50 µM unless noted; also: nearly all actives have a fitted effect of over 65% in size
# Summary of the method: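 GR-coupled assay: recombinant GPX4 preincubated 30 min with compound at room temperature; final 200 nM GPX4, 1 mM GSH, 0.5 mM cumene hydroperoxide, 0.5 mM NADPH, 100 nM GR, 0.01% BSA, pH 7.5 Tris. NADPH fluorescence (340/450 nm) read at 0 and 15 min.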
# [12] = qHTS drug screen for cell cycle checkpoint inhibitors in PARPi-resistant BRCA-mutant ovarian cancer cell lines. (AID 1963452; calls by dose curve); settings: PEO1/OlaR viability, CellTiter-Glo luminescence, 96 h, stronger effect = lower value
# Summary of the method: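 PEO1, PEO4 and PEO1/OlaR ovarian cancer cells, 600 per well, exposed 96 h at 37C to a dilution series. Viability read by CellTiter-Glo luminescence, normalized to DMSO and empty wells; activity summarized as Z-AUC.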
# [13] = qHTS profiling for inhibitors of Plasmodium falciparum proliferation (AID 504749); also: nearly all actives have a fitted effect of over 60% in size; also: potency is read from the fitted curve at half-maximal effect; settings: P. falciparum in erythrocytes, SYBR Green DNA, 72 h, at 28.7 µM (top of the series)
# Summary of the method: (§1)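 Readout was DNA-dye fluorescence from lysed cultures, ex 485/em 535 nm. Parasitized red cells had grown 72 h with compound; data scaled between 0.29 uM artemisinin and DMSO wells and corrected using vehicle-only plates.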
# 3D7 = assay: as above; settings: P. falciparum in erythrocytes, SYBR Green DNA, 72 h; series mostly up to 28.7 µM
# Summary of the method: as §1
# ATS189 = assay: as above; settings: P. falciparum in erythrocytes, SYBR Green DNA, 72 h; series mostly up to 28.7 µM
# Summary of the method: as §1
# CP185 = assay: as above; settings: P. falciparum in erythrocytes, SYBR Green DNA, 72 h; series mostly up to 28.7 µM
# Summary of the method: as §1
# CP192 = assay: as above; settings: P. falciparum in erythrocytes, SYBR Green DNA, 72 h; series mostly up to 28.7 µM
# Summary of the method: as §1
# CP194 = assay: as above; settings: P. falciparum in erythrocytes, SYBR Green DNA, 72 h; series mostly up to 28.7 µM
# Summary of the method: as §1
# CP201 = assay: as above; settings: P. falciparum in erythrocytes, SYBR Green DNA, 72 h; series mostly up to 28.7 µM
# Summary of the method: as §1
# CP238 = assay: as above; settings: P. falciparum in erythrocytes, SYBR Green DNA, 72 h; series mostly up to 28.7 µM
# Summary of the method: as §1
# CP247 = assay: as above; settings: P. falciparum in erythrocytes, SYBR Green DNA, 72 h; series mostly up to 28.7 µM
# Summary of the method: as §1
# CP250 = assay: as above; settings: P. falciparum in erythrocytes, SYBR Green DNA, 72 h; series mostly up to 28.7 µM
# Summary of the method: as §1
# CP262 = assay: as above; settings: P. falciparum in erythrocytes, SYBR Green DNA, 72 h; series mostly up to 28.7 µM
# Summary of the method: as §1
# CP265 = assay: as above; settings: P. falciparum in erythrocytes, SYBR Green DNA, 72 h; series mostly up to 28.7 µM
# Summary of the method: as §1
# CP266 = assay: as above; settings: P. falciparum in erythrocytes, SYBR Green DNA, 72 h; series mostly up to 28.7 µM
# Summary of the method: as §1
# CP268 = assay: as above; settings: P. falciparum in erythrocytes, SYBR Green DNA, 72 h; series mostly up to 28.7 µM
# Summary of the method: as §1
# CP291 = assay: as above; settings: P. falciparum in erythrocytes, SYBR Green DNA, 72 h; series mostly up to 28.7 µM
# Summary of the method: as §1
# CP297 = assay: as above; settings: P. falciparum in erythrocytes, SYBR Green DNA, 72 h; series mostly up to 28.7 µM
# Summary of the method: as §1
# CP315 = assay: as above; settings: P. falciparum in erythrocytes, SYBR Green DNA, 72 h; series mostly up to 28.7 µM
# Summary of the method: as §1
# CP325 = assay: as above; settings: P. falciparum in erythrocytes, SYBR Green DNA, 72 h; series mostly up to 28.7 µM
# Summary of the method: as §1
# CP329 = assay: as above; settings: P. falciparum in erythrocytes, SYBR Green DNA, 72 h; series mostly up to 28.7 µM
# Summary of the method: as §1
# CP335 = assay: as above; settings: P. falciparum in erythrocytes, SYBR Green DNA, 72 h; series mostly up to 28.7 µM
# Summary of the method: as §1
# DFO2036 = assay: as above; settings: P. falciparum in erythrocytes, SYBR Green DNA, 72 h; series mostly up to 28.7 µM
# Summary of the method: as §1
# DIV30 = assay: as above; settings: P. falciparum in erythrocytes, SYBR Green DNA, 72 h; series mostly up to 28.7 µM
# Summary of the method: as §1
# Dd2 = assay: as above; settings: P. falciparum in erythrocytes, SYBR Green DNA, 72 h; series mostly up to 28.7 µM
# Summary of the method: as §1
# ECU = assay: as above; settings: P. falciparum in erythrocytes, SYBR Green DNA, 72 h; series mostly up to 28.7 µM
# Summary of the method: as §1
# FAB9 = assay: as above; settings: P. falciparum in erythrocytes, SYBR Green DNA, 72 h; series mostly up to 28.7 µM
# Summary of the method: as §1
# GB4 = assay: as above; settings: P. falciparum in erythrocytes, SYBR Green DNA, 72 h; series mostly up to 28.7 µM
# Summary of the method: as §1
# HB3 = assay: as above; settings: P. falciparum in erythrocytes, SYBR Green DNA, 72 h; series mostly up to 28.7 µM
# Summary of the method: as §1
# P94_40 = assay: as above; settings: P. falciparum in erythrocytes, SYBR Green DNA, 72 h; series mostly up to 28.7 µM
# Summary of the method: as §1
# PAD = assay: as above; settings: P. falciparum in erythrocytes, SYBR Green DNA, 72 h; series mostly up to 28.7 µM
# Summary of the method: as §1
# SC27B = assay: as above; settings: P. falciparum in erythrocytes, SYBR Green DNA, 72 h; series mostly up to 28.7 µM
# Summary of the method: as §1
# TAB113 = assay: as above; settings: P. falciparum in erythrocytes, SYBR Green DNA, 72 h; series mostly up to 28.7 µM
# Summary of the method: as §1
# Chain of Glutathione peroxidase 1 (Homo sapiens) (P07203 whole entry, looked up): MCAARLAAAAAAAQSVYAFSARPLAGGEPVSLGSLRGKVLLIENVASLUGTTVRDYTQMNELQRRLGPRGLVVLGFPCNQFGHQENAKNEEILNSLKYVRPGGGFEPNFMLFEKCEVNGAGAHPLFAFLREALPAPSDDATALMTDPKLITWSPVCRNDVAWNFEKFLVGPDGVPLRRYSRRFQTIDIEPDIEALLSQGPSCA
# Chain of Cytochrome P450 3A4 (Homo sapiens) (P08684 whole entry, looked up): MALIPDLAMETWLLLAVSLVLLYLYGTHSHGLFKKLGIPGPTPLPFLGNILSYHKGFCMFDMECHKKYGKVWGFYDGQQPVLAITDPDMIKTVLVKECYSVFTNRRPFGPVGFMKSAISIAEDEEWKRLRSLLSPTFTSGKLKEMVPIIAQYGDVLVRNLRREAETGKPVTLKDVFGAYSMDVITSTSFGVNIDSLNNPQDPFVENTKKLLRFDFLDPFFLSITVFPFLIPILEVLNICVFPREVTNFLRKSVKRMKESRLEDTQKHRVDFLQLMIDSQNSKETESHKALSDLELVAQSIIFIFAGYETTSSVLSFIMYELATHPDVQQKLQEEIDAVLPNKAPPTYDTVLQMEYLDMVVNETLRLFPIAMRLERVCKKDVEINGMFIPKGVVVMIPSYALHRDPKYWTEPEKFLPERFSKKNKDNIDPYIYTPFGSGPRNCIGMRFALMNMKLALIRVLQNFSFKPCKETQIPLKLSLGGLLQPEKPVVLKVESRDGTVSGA
# Chain of Phospholipid hydroperoxide glutathione peroxidase GPX4 (Homo sapiens) (P36969 whole entry, looked up): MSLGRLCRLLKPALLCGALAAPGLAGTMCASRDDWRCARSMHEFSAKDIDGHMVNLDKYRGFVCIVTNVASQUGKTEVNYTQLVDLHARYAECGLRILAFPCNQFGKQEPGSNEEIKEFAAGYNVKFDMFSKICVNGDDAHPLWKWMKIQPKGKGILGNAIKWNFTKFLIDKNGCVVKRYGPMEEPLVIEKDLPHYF
# Chain of ATP-dependent 6-phosphofructokinase (Trypanosoma brucei brucei) (O15648 whole entry, looked up): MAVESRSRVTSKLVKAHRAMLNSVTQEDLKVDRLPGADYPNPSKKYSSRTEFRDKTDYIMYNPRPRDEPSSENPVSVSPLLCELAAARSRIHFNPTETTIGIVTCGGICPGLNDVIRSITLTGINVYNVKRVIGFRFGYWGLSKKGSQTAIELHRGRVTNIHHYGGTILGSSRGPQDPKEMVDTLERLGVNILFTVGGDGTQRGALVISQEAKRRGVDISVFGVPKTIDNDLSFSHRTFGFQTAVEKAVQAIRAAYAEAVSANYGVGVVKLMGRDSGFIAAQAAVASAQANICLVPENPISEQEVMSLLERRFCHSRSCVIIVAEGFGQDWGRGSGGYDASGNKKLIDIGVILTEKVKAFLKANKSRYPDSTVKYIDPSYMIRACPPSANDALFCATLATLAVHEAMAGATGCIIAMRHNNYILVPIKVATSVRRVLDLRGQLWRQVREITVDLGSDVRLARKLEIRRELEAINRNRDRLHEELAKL
# Chain of Luciferin 4-monooxygenase (Photinus pyralis) (P08659 whole entry, looked up): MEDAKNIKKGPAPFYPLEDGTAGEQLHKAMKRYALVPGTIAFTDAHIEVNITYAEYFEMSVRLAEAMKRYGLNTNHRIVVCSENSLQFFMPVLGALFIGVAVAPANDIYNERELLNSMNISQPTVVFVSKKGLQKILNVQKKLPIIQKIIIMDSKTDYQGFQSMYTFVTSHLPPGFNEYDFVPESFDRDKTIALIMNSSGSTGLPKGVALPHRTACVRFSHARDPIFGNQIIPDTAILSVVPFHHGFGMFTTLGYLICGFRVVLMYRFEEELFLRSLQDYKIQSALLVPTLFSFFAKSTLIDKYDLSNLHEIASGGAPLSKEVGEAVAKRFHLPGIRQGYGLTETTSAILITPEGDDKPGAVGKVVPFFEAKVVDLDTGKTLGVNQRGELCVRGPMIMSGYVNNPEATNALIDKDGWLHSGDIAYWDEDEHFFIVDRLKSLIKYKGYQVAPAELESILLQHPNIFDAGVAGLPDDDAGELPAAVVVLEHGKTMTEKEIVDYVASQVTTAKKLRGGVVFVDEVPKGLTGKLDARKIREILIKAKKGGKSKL
smiles,measurement,setting,value
C=C1CCC2[C@](C)(CO)C(O)CC[C@]2(C)C1C/C=C1/C(=O)OCC1O (stereo partly specified),Potency,[1],inactive
same,outcome,[2],inactive
same,outcome,[3],inactive
same,outcome,[4],inactive
same,Potency,[5],inactive
same,Potency,[6],14.4 µM (active)
same,Potency,[7],13.1 µM (active)
same,Potency,[8],7.42 µM (active)
same,Potency,[9],7.42 µM (active)
same,Potency,[10],inactive
same,Potency,[11],inactive
same,Z-AUC,[12],0.689 (inactive)
same,Z-AUC,[12]; measured here: PEO1 parental Z-AUC,-0.31
same,Z-AUC,[12]; measured here: PEO4 Z-AUC,-0.312
same,"activity, negative = inhibition",[13]; parasite line A,-24.6% (inactive)
same,"activity, negative = inhibition",[13]; parasite line B,-25.9% (inactive)
same,Potency,3D7,inactive
same,Potency,ATS189,inactive
same,Potency,CP185,inactive
same,Potency,CP192,inactive
same,Potency,CP194,inactive
same,Potency,CP201,inactive
same,Potency,CP238,inactive
same,Potency,CP247,11.2 µM (active)
same,Potency,CP250,12.6 µM (active)
same,Potency,CP262,inactive
same,Potency,CP265,inactive
same,Potency,CP266,inactive
same,Potency,CP268,inactive
same,Potency,CP291,inactive
same,Potency,CP297,inactive
same,Potency,CP315,inactive
same,Potency,CP325,inactive
same,Potency,CP329,inactive
same,Potency,CP335,inactive
same,Potency,DFO2036,inactive
same,Potency,DIV30,inactive
same,Potency,Dd2,inactive
same,Potency,ECU,inactive
same,Potency,FAB9,inactive
same,Potency,GB4,inactive
same,Potency,HB3,inactive
same,Potency,P94_40,inactive
same,Potency,PAD,inactive
same,Potency,SC27B,inactive
same,Potency,TAB113,inactive
